This test can be described thus: restorers of sdo1-deficient yeast growth – S. cerevisiae, bone marrow failure model, primary screen (AID 817).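 Note: z-score against mean and SD of all compound wells on the same plate.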 The note with it: S. cerevisiae sdo1-depleted JHY4D growth rescue, at 10 µM, stronger effect = higher value, pdr5 snq2 efflux-pump mutant strain.
Setting [1] is: OD600, measured here: growth rescue at 24 h.

The whole screen tested about 140,000 compounds, of which about 300 (0.21%) were called active.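 Rule for the calls: active = z-score above 3 at both the 24 hr and the 30 hr optical density reads; inactive = the rest, inconclusive results apart.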 The entries come from a sample that favours actives as a whole.

Take `C=CCN1C(=O)C(Cc2ccc(OCC)cc2)SC1=Nc1ccc(C(=O)O)cc1` (configuration not stated): the z-score is -0.13 (inactive) (OD600 30 h) and -0.75 under setting [1].

Turning to `CN(c1ccccc1)S(=O)(=O)c1ccc(Cl)c(C(=O)NCCc2c[nH]c3ccccc23)c1`, the z-score (OD600 30 h) was 0.35 (inactive) and the z-score under setting [1] was 0.28.

In the case of `CCOc1cccc(OCCCOc2cccc3cccnc23)c1`, the z-score (OD600 30 h) was -1.11 (inactive) and the z-score under setting [1] is -0.59.

`COc1cc(OC)cc(C(=O)NCC(=O)OCc2csc(-c3ccccc3)n2)c1`: the z-score was -0.49 (inactive) (OD600 30 h) and -0.88 under setting [1].

For the compound `O=C(OCC(=O)c1c[nH]c2ccccc12)c1cccc(O)c1`, the z-score by setting is: (OD600 30 h) 0 (inactive); under setting [1], 0.

Turning to `CCN(CC)c1ccc(C(=O)N/N=C(\C)c2cccc(OC)c2)cc1`, the z-score reads like this: (OD600 30 h) 0.86 (inactive); under setting [1], 0.18.

Turning to `COc1ccc(-c2nnco2)cc1OC`, the z-score was 12.4 (active) (OD600 30 h) and 7.83 under setting [1].

For `CCCC1OC23CCCCC2C(C#N)(C#N)C1(C#N)C(=N)O3` (configuration not stated), the z-score reads like this: (OD600 30 h) 0.28 (inactive); under setting [1], 0.9.

Consider `Cc1c(C(=O)NCCCc2ccccc2)cccc1[N+](=O)[O-]`, for which the z-score is -0.72 (inactive) (OD600 30 h) and -1.83 under setting [1].

As for `Cc1ccc(C(=O)CNc2ccc(F)cc2)cc1`, the z-score is, setting by setting: (OD600 30 h) 0.78 (inactive); under setting [1], -0.09.

With `O=S(=O)(/N=C(/Nc1ccccn1)c1ccccc1)c1ccc(Cl)cc1`, the z-score reads like this: (OD600 30 h) 5.14 (active); under setting [1], 4.98.

In the case of `O=C(Cc1ccc(-c2ccccc2)cc1)NC(c1ccccc1)c1ccccc1`, the z-score was -0.71 (inactive) (OD600 30 h) and -0.45 under setting [1].

Take `COc1ccc(NC(=S)NC2CCS(=O)(=O)C2)cc1` (configuration not stated): the z-score is -0.13 (inactive) (OD600 30 h) and -0.11 under setting [1].

`CCCc1cc(=O)[nH]c(SCC(=O)N2CCN(S(=O)(=O)c3ccc(C)cc3C)CC2)n1`: the z-score runs as follows: (OD600 30 h) 0.64 (inactive); under setting [1], 0.59.

On to `c1cncc(-c2nnc3n2C2(CCCCC2)Cc2ccccc2-3)c1`, for which the z-score is -0.05 (inactive) (OD600 30 h) and -0.69 under setting [1].

With `CC(C)CNC(=O)CC(NCC(C)C)C(=O)O` (configuration not stated), the z-score runs as follows: (OD600 30 h) 0.7 (inactive); under setting [1], 0.56.

Regarding `COc1ccc(OCC(O)CNC(=O)Nc2ccc(Cl)cc2)cc1` (configuration not stated), the z-score is 0.9 (inactive) (OD600 30 h) and 0.68 under setting [1].

Consider `COc1ccc(/C(C)=N/Nc2cc(C(F)(F)F)ccc2Cl)c(OC)c1`, for which the z-score reads like this: (OD600 30 h) -0.18 (inactive); under setting [1], -0.33.

Turning to `O=c1c2sccc2nc(SCc2cc(=O)n3ccccc3n2)n1-c1ccc(Br)cc1`, the z-score reads like this: (OD600 30 h) -0.28 (inactive); under setting [1], 0.04.

Take `COc1ccc(C2Nc3ccccc3C(=O)N2c2ccc(Cl)cc2)cc1Cn1cc([N+](=O)[O-])cn1` (configuration not stated): the z-score runs as follows: (OD600 30 h) -0.41 (inactive); under setting [1], -0.21.

For the compound `O=C(c1ccc(S(=O)(=O)c2ccccc2)cc1)N1CCCCCC1`, the z-score by setting is: (OD600 30 h) 1.85 (inactive); under setting [1], 2.69.

For `CC(C)CCNC(=O)c1cccnc1Sc1ccccc1`, the z-score runs as follows: (OD600 30 h) 0.7 (inactive); under setting [1], 0.32.

Consider `Cc1ccc(N=C2NC(=O)c3cccc([N+](=O)[O-])c32)cc1`, for which the z-score is, setting by setting: (OD600 30 h) 0.32 (inactive); under setting [1], 0.33.

Consider `O=C(NC(=S)NC1CCSC1=O)c1ccccc1F` (configuration not stated), for which the z-score is 1.34 (inactive) (OD600 30 h) and 0.37 under setting [1].

For the compound `C/C(=N\NC(=O)c1ccc(NS(=O)(=O)c2cccs2)cc1)c1ccc2ccccc2c1`, the z-score (OD600 30 h) is 0.3 (inactive) and the z-score under setting [1] is 0.75.

`CCOC(=O)c1c(/N=C/C2C(=O)CC(C)(C)CC2=O)sc(C)c1C`: the z-score is, setting by setting: (OD600 30 h) 0.94 (inactive); under setting [1], 1.36.

As for `O=C(COC(=O)c1ccc(Oc2ccccc2)cc1)Nc1nnc(-c2ccccc2)o1`, the z-score (OD600 30 h) is 0.36 (inactive) and the z-score under setting [1] was -0.67.

As for `O=C(NC(=O)N1CCOCC1)c1ccccc1`, the z-score reads like this: (OD600 30 h) 0.99 (inactive); under setting [1], 0.24.

Consider `CS(=O)(=O)N(Cc1ccccc1)c1ccc(C(=O)NN=C2CCCCCC2)cc1`, for which the z-score by setting is: (OD600 30 h) -0.22 (inactive); under setting [1], -0.83.

For `CC(=O)c1cc(-c2ccccc2)n(CCC(=O)NC2CCCCCC2)c1C`, the z-score runs as follows: (OD600 30 h) -1.63 (inactive); under setting [1], -1.27.

As for `CCC(=O)Nc1nc(OC)cc(OC)n1`, the z-score is, setting by setting: (OD600 30 h) 0.5 (inactive); under setting [1], -0.32.

For the compound `CCn1c(/C=N/NC(=O)c2ccc(OC)cc2)nc2ccccc21`, the z-score was -1.61 (inactive) (OD600 30 h) and -0.95 under setting [1].

For `Oc1c(Br)cccc1/C=N/Nc1c(F)c(F)c(F)c(F)c1F`, the z-score is -1.2 (inactive) (OD600 30 h) and -1.07 under setting [1].

`Cc1cc(C(=O)NNC(=S)NC(C)c2ccccc2)cs1` (configuration not stated): the z-score runs as follows: (OD600 30 h) 0.17 (inactive); under setting [1], -0.18.

Consider `CC(C)NC(=S)N1CCN(C(c2ccccc2)c2ccccc2)CC1`, for which the z-score was -1.16 (inactive) (OD600 30 h) and -1.01 under setting [1].

Consider `O=C(Nc1ccc(CSc2ccccc2)cc1)c1ccc(CN2CCOCC2)cc1`, for which the z-score is, setting by setting: (OD600 30 h) -1.65 (inactive); under setting [1], -1.3.

With `CCCCC(=O)N/N=C(\C)CC(=O)Nc1cc(Cl)ccc1OC`, the z-score (OD600 30 h) was 0.09 (inactive) and the z-score under setting [1] is -0.2.

With `Cc1[nH]c2ccccc2c1/C=N/NC(=O)CNC(=O)c1ccc2c(c1)OCO2`, the z-score is 1.92 (inactive) (OD600 30 h) and 3.35 under setting [1].

Turning to `CC(=O)N1CCN(CC(=O)Nc2ccc(SC(F)F)cc2)CC1`, the z-score runs as follows: (OD600 30 h) 1.61 (inactive); under setting [1], 1.79.

`COc1ccc(C(=O)NNS(=O)(=O)c2ccc(C)cc2)cc1`: the z-score was -0.36 (inactive) (OD600 30 h) and -1.37 under setting [1].

Consider `Cc1sc2nc(CC(N)=O)[nH]c(=O)c2c1-c1ccccc1`, for which the z-score (OD600 30 h) is 0.91 (inactive) and the z-score under setting [1] is 0.6.
